Results on 28 compounds are retold here after PubChem BioAssay (EPA / NIEHS).

Values joined by “and” are separate entries in the source; they are usually repeats but may differ in a detail not shown here. Identical values can stand only once. Records with an inconclusive call do not appear. Some structures have more than one record in an assay (separate samples or runs), and their calls can disagree. Active and inactive are the calls of the source. The calls were made as follows: active = hit-call score of the fitted dose curve at least 0.9, where 1 is the maximum; inconclusive = response in the unintended direction; inactive = score below 0.9.

A word on the AC50: it is the concentration at which the activity in the assay is half-maximal.

For assay [1], the target named is human Caspase 8 (CASP8), CASP8 (gene 841) (UniProt Q14790). As to the kind of experiment: NVS_ENZ_hCASP8: NovaScreen (NVS) Enzymatic Assay for human Caspase 8 (CASP8) (AID 2283146). The gist of the method:
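E. coli-expressed enzyme was used in a cell-free fluorogenic substrate assay read 1 h after dosing. Loss of signal was scored relative to DMSO, and the primary screen was run in duplicate at 25 uM.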

For assay [2], the target named is human Beta-secretase (BACE), BACE1 (gene 23621) (UniProt P56817). Put plainly: NVS_ENZ_hBACE: NovaScreen (NVS) Enzymatic Assay for human Beta-secretase (BACE) (AID 2283140).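 Also: hits are inhibitors that reduce fluorescent substrate signal versus DMSO.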 The gist of the method: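 Cell-free assay of recombinant Sf9-expressed human BACE with fluorescent substrate, read by fluorescence intensity after 1 h. Primary screen in duplicate at 25 uM; actives then run in concentration series; loss of signal relative to DMSO.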

A further assay addresses Caspase-3 (Homo sapiens) (UniProt P42574). Put plainly: NVS_ENZ_hCASP3: NovaScreen (NVS) Enzymatic Assay for human Caspase 3 (CASP3) (AID 2283139). The gist of the method:
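Recombinant human caspase-3 from E. coli with a fluorogenic substrate, read by fluorescence 1 h after dosing. Primary screen in duplicate at 25 uM. Actives (for example ≥30% inhibition) rerun as concentration-response up to 50 uM.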

In assay [3] the target is human AKT serine/threonine Kinase 2 (AKT2), AKT2 (gene 208) (UniProt P31751). As to the kind of experiment: NVS_ENZ_hAKT2: NovaScreen (NVS) Enzymatic Assay for human AKT serine/threonine Kinase 2 (AKT2) (AID 2283141). The gist of the method:
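Cell-free fluorescence/electrophoretic mobility shift readout of recombinant human AKT2 activity, 1 h after chemical dosing. Duplicate primary screen at 25 uM, then singleton concentration-response up to 50 uM; loss of signal versus DMSO baseline.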

The next assay has as its target CDK2 (gene 1017) (UniProt P24941). As to the kind of experiment: NVS_ENZ_hCDK2: NovaScreen (NVS) Enzymatic Assay for human Cyclin-Cependent Kinase 2 (CDK2) (AID 2283144). The gist of the method:
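Cell-free recombinant human CDK2 with fluorescent substrate, product separated by electrophoretic mobility shift; 1 hr read. Primary screen at 25 uM in duplicate, actives retested in concentration-response up to 50 uM; loss of signal versus DMSO.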

Assay [4] concerns the target human Casein Kinase 2- alpha 2 beta 2 (CK2a2b2), CSNK2A1 (gene 1457) (UniProt P68400). Put plainly: NVS_ENZ_hCK2a2b2: NovaScreen (NVS) Enzymatic Assay for human Casein Kinase 2- alpha 2 beta 2 (CK2a2b2) (AID 2283147). The method in brief:
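Cell-free recombinant CK2 α2β2 holoenzyme with a fluorescent peptide substrate; product separated by electrophoretic mobility shift and read 1 h after dosing. Single-point screen at 25 uM in duplicate; actives were followed with concentration-response up to 50 uM versus DMSO.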

The target of assay [5] is human Caspase 5 (CASP5), CASP5 (gene 838) (UniProt P51878). Put plainly: NVS_ENZ_hCASP5: NovaScreen (NVS) Enzymatic Assay for human Caspase 5 (CASP5) (AID 2283137). The method in brief: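 Recombinant human caspase 5 expressed in E. coli, fluorogenic substrate, fluorescence read 2 h after dosing. Single-point 25 uM duplicate screen, then concentration-response to maximum 50 uM for actives; DMSO baseline.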

Assay [6] deals with human AKT serine/threonine Kinase 1 (AKT1), AKT1 (gene 207) (UniProt P31749). As to the kind of experiment: NVS_ENZ_hAKT1: NovaScreen (NVS) Enzymatic Assay for human AKT serine/threonine Kinase 1 (AKT1) (AID 2283138). The method in brief:
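Recombinant human AKT1 with a specific substrate, product separated by electrophoretic mobility shift, read after 1 h. Compounds at 25 uM in duplicate, then concentration-response up to 50 uM for hits; inhibition relative to DMSO.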

The target in assay [7] is human Aurora Kinase A - serine/threonine-protein Kinase 6 (AurA), AURKA (gene 6790) (UniProt O14965). As to the kind of experiment: NVS_ENZ_hAurA: NovaScreen (NVS) Enzymatic Assay for human Aurora Kinase A - serine/threonine-protein Kinase 6 (AurA) (AID 2283142). The method, then: NVS_ENZ_hAurA is a biochemical, single-readout assay that uses extracted gene-proteins in a cell-free assay. Measurements were taken 1 hour after chemical dosing in a 384-well plate.NVS_ENZ_hAurA is one of one assay component(s) measured or calculated from the NVS_ENZ_hAurA assay. It is designed to make measurements of enzyme activity, a form of enzyme reporter, as detected with fluorescence intensity signals by Fluorescence and electrophoretic mobility shift technology.Data from the assay component NVS_ENZ_hAurA was analyzed into 1 assay endpoint. This assay endpoint, NVS_ENZ_hAurA, was analyzed in the positive analysis fitting direction relative to DMSO as the negative control and baseline of activity. Using a type of enzyme reporter, loss-of-signal activity can be used to understand changes in the enzymatic activity as they relate to the gene AURKA. Furthermore, this assay endpoint can be referred to as a primary readout, because this assay has produced multiple assay endpoints where this one serves a enzymatic activity function. To generalize the intended target to other relatable targets, this assay endpoint is annotated to the kinase intended target family, where the subfamily is serine/threonine kinase.
Binding assays used specific radioligands (tritiated, iodinated) with non-radioactive competitive displacement ligands in agonist or antagonist protocols (as indicated) and various reference compounds and inhibitors to titrate specific binding to receptors and transporters. Most enzyme assays (CYPs, kinases, phosphatases, proteases, HDACs) used recombinant protein and specific substrates (fluorescence mostly, some colorimetric and radioactive) and inhibitors, followed by a biochemical separation of substrate and product. All assays for the biochemical HTS were initially run in duplicate at a single concentration (10 uM for CYP450 assays and 25 uM for all others). […]

For assay [8], the target named is human Caspase 4 (CASP4), CASP4 (gene 837) (UniProt P49662). Put plainly: NVS_ENZ_hCASP4: NovaScreen (NVS) Enzymatic Assay for human Caspase 4 (CASP4) (AID 2283143). The method in brief:
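The cell-free assay used E. coli-expressed enzyme with a fluorogenic substrate, read 2 h after dosing. Signal loss was scored versus DMSO. Screening was in duplicate at 25 uM, then singleton concentration-response up to 50 uM.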

Sequence of Caspase-3 (Homo sapiens) (P42574 whole entry, looked up): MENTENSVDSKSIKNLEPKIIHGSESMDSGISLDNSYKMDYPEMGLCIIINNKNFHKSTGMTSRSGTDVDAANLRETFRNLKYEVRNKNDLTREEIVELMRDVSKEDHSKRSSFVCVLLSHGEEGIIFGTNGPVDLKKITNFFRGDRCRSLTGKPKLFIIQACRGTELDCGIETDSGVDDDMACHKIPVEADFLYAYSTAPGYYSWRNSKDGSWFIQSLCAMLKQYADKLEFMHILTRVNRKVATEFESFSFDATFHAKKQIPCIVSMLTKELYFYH
Sequence of human Caspase 5 (CASP5), CASP5 (gene 838) (P51878 whole entry, looked up): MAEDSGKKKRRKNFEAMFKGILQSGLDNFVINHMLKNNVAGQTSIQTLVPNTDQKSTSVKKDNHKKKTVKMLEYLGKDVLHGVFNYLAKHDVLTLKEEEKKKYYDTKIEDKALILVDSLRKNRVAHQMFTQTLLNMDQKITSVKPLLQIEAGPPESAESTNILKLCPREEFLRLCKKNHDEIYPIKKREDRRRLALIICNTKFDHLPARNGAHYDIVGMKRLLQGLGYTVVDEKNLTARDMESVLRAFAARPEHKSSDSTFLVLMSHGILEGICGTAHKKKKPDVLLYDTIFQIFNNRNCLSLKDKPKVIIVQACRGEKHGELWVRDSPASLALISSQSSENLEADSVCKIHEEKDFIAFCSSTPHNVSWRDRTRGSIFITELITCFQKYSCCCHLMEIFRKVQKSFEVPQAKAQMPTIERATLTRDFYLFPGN
Sequence of human AKT serine/threonine Kinase 2 (AKT2), AKT2 (gene 208) (P31751 whole entry, looked up): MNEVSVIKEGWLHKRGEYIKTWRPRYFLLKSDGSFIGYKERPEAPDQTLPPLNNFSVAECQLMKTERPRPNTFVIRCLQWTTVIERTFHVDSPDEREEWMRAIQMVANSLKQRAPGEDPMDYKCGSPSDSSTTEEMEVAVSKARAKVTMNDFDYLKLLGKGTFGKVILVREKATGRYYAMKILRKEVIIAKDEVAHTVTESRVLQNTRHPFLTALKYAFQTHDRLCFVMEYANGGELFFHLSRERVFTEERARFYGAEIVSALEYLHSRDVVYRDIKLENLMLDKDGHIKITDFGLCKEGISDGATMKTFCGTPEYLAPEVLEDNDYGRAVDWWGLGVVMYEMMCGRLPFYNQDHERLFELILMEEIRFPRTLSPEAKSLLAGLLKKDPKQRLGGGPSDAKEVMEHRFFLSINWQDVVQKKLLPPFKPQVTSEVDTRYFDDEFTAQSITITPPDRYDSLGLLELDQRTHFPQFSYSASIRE
Sequence of human Caspase 8 (CASP8), CASP8 (gene 841) (Q14790 whole entry, looked up): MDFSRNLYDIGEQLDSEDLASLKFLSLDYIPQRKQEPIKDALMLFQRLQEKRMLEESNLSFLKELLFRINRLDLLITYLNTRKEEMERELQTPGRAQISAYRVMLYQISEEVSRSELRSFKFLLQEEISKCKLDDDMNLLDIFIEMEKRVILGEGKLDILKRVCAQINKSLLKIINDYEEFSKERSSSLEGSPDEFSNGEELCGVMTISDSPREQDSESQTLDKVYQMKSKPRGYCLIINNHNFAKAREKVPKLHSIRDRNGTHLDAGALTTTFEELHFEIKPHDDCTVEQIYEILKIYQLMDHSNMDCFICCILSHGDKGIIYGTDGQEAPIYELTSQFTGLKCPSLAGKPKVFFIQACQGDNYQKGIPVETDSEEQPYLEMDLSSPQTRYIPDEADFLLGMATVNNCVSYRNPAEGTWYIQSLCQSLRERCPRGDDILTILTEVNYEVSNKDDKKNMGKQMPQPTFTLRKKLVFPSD
Sequence of human Casein Kinase 2- alpha 2 beta 2 (CK2a2b2), CSNK2A1 (gene 1457) (P68400 whole entry, looked up): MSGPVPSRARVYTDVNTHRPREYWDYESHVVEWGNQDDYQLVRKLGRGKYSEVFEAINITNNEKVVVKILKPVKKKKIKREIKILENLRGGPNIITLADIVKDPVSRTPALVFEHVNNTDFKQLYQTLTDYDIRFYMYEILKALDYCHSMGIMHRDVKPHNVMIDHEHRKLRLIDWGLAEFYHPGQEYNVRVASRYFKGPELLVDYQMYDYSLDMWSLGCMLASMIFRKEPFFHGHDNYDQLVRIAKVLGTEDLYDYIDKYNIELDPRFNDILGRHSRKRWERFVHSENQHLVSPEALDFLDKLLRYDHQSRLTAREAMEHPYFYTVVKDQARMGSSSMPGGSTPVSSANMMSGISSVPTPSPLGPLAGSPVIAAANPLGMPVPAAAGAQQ
Sequence of human Caspase 4 (CASP4), CASP4 (gene 837) (P49662 whole entry, looked up): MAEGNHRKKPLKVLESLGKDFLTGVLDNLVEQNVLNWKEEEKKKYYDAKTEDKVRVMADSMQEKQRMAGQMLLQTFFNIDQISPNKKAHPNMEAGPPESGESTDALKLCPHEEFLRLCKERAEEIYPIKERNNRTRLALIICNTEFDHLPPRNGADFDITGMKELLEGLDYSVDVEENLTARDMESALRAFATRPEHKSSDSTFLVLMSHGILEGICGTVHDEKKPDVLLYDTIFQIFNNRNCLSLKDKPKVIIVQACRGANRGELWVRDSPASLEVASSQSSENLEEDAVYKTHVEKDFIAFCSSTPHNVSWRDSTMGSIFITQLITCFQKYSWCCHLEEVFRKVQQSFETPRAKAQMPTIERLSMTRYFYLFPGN
Sequence of human Beta-secretase (BACE), BACE1 (gene 23621) (P56817 whole entry, looked up): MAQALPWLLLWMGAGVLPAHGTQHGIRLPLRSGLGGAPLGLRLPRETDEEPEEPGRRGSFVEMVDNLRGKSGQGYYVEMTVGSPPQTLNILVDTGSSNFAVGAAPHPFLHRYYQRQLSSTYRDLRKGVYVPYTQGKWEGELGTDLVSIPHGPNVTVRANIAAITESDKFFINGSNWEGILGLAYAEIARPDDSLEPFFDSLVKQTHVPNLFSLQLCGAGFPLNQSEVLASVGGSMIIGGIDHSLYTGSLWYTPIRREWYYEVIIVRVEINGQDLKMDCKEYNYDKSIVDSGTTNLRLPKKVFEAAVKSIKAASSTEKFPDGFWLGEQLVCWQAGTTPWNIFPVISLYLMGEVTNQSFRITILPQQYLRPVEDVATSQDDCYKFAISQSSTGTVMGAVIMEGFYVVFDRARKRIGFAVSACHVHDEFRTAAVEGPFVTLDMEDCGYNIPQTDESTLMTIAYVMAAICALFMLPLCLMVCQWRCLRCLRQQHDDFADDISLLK
Sequence of human Aurora Kinase A - serine/threonine-protein Kinase 6 (AurA), AURKA (gene 6790) (O14965 whole entry, looked up): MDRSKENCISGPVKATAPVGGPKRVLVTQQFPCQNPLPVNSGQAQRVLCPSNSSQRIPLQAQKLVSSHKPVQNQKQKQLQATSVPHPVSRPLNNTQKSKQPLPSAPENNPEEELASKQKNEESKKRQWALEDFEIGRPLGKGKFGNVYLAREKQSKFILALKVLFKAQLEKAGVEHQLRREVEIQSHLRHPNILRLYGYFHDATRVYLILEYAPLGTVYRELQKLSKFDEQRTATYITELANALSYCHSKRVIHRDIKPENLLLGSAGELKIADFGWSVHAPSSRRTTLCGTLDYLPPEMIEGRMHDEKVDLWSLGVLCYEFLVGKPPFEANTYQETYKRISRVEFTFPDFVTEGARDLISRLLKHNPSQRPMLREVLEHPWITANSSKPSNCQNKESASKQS
Sequence of human AKT serine/threonine Kinase 1 (AKT1), AKT1 (gene 207) (P31749 whole entry, looked up): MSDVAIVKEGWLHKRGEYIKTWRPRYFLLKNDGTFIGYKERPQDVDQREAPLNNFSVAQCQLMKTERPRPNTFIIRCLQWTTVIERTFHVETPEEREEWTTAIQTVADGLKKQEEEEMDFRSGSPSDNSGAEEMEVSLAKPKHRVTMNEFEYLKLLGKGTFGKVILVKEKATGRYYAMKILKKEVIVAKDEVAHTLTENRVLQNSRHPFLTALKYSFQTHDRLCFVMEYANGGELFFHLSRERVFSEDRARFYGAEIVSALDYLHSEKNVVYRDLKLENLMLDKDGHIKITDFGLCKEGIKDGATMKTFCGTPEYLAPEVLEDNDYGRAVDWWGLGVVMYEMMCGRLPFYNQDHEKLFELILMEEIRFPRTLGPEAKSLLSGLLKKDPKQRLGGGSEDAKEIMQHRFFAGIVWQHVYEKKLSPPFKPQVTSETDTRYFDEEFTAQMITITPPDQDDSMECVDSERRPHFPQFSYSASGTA

Take `Nc1nc(N)nc(NC2CC2)n1`: the compound was called inactive in assay [1].

`CCCCSP(=O)(SCCCC)SCCCC`: the outcome in assay [2] was inactive.

On to `COc1ccc(C(=CC(=O)N2CCOCC2)c2ccc(Cl)cc2)cc1OC`, for which the outcome (with Caspase-3 (Homo sapiens); in [1]) was inactive.

For the compound `CSc1nc(NC(C)C)nc(NC(C)C)n1`, the compound was called inactive in assay [3].

With `CC(COc1ccc(Oc2ccccc2)cc1)Oc1ccccn1` (stereo not given), the AC50 in assay [2] is 37.2 µM (active).

With `CON=C(C(=O)OC)c1ccccc1CON=C(C)c1cccc(C(F)(F)F)c1`, the result in assay [2] was inactive.

Take `CCOP(=O)(NC(C)C)Oc1ccc(SC)c(C)c1` (stereo not given): in the assay with CDK2 (gene 1017), the compound was called inactive.

As to `O=C(O)c1cc(Oc2ccc(C(F)(F)F)cc2Cl)ccc1[N+](=O)[O-]`, the compound was classed as inactive in assay [3], in [1] and in assay [4].

As for `COP(=O)(NC(C)=O)SC` (stereo not given), the call with Caspase-3 (Homo sapiens) was inactive.

As for `Cc1ccn2nc(S(=O)(=O)Nc3c(F)cccc3F)nc2n1`, in assay [5], the compound was called inactive.

Take `CCOP(=S)(Oc1cnc(C(C)(C)C)nc1)OC(C)C` (stereo not given): the compound was called inactive in [4].

Turning to `C#CCC1=C(C)C(OC(=O)C2C(C=C(C)C)C2(C)C)CC1=O` (stereo not given), in [2], the result was inactive.

`CCOP(=O)(SC(C)CC)N1CCSC1=O` (stereo not given): in [6], the outcome was inactive.

With `CC[C@H](C)[C@H]1O[C@]2(C=C[C@@H]1C)C[C@@H]1C[C@@H](C/C=C(\C)[C@@H](O[C@H]3C[C@H](OC)[C@@H](O[C@H]4C[C@H](OC)[C@@H](NC)[C@H](C)O4)[C@H](C)O3)[C@@H](C)/C=C/C=C3\CO[C@@H]4[C@H](O)C(C)=C[C@@H](C(=O)O1)[C@]34O)O2`, the outcome (in [5]; with Caspase-3 (Homo sapiens)) was inactive. For the same compound, the concentration at half-maximal activity (AC50) in assay [2] is 9.68 µM (active).

Regarding `CN(C)[C@@H]1C(=O)C(C(N)=O)=C(O)[C@@]2(O)C(=O)C3=C(O)c4c(O)cccc4[C@@](C)(O)[C@H]3[C@H](O)[C@@H]12`, the AC50 in assay [5] is 5.15 µM (active) and 683 nM (active); in [2], 12.6 µM (active) and 7.9 µM (active); in [7], 29.4 µM (active); in assay [8], 11.9 µM (active); in assay [1], 15.8 µM (active); in assay [4] it was 23.1 µM (active). In addition, in [1], the result was inactive.

With `Cc1nn(-c2cc(NS(C)(=O)=O)c(Cl)cc2Cl)c(=O)n1C(F)F`, the outcome in assay [1] was inactive.

Regarding `Nc1c(Cl)cc([N+](=O)[O-])cc1Cl`, the call in [6] and in [3] was inactive.

Turning to `S=C1NCCN1`, the result in assay [5], in [6], in assay [2], in assay [7], in assay [8] and in [1] was inactive.

With `CCCCOC(=O)c1ccccc1C(=O)O`, the compound was classed as inactive in [6] and in assay [2].

Regarding `CCOP(=S)(OCC)SCCSCC`, the compound was called inactive with Caspase-3 (Homo sapiens).

For the compound `CC(C)=CC1C(C(=O)OCN2C(=O)C3=C(CCCC3)C2=O)C1(C)C` (stereo not given), the results for the half-maximal activity concentration (AC50) (in the assay with Caspase-3 (Homo sapiens); in assay [2]; in assay [1]) were 18.1 µM (active), 25 µM (active) and 25 µM (active), respectively.

With `CCNc1nc(Cl)nc(NC(C)(C)C#N)n1`, the compound was called inactive in the assay with CDK2 (gene 1017).

In the case of `CSc1nnc(C(C)(C)C)c(=O)n1N`, the result in assay [3] was inactive.

On to `CCC(=O)Nc1ccc(Cl)c(Cl)c1`, for which the compound was classed as inactive in assay [8]. The AC50 in [4] was 1.66 µM (active).

For the compound `CCCCN(CC)c1c([N+](=O)[O-])cc(C(F)(F)F)cc1[N+](=O)[O-]`, the compound was classed as inactive with CDK2 (gene 1017).

For the compound `CC(C)[C@H](C(=O)O[C@H](C#N)c1cccc(Oc2ccccc2)c1)c1ccc(Cl)cc1`, in assay [2], the AC50 was 1.19 µM (active). Besides, the compound was called inactive in assay [7].

Take `CC(Oc1cccc(Cl)c1)C(=O)O` (stereo not given): the AC50 in assay [4] is 15 µM (active).

As to `CCC(CC)Nc1c([N+](=O)[O-])cc(C)c(C)c1[N+](=O)[O-]`, the outcome in [2] was inactive.
